The record followed here is PubChem BioAssay (EPA / NIEHS).

Holding throughout (conditions): mRNA level, 48 h; actives raise or lower the signal
Read-out in assay [1]: Nuclear factor NF-kappa-B p105 subunit (Homo sapiens) (UniProt P19838)
Description: LTEA_HepaRG_NFKB1: Life Technologies and Expression Analysis (LTEA) Assay for Nuclear Factor Kappa B Subunit 1 (NFKB1) using HepaRG (AID 2283521). The procedure, abridged:
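Differentiated human HepaRG cells in serum-free induction medium with 0.5% DMSO were exposed for 48 h to eight half-log concentrations, top 100 uM, in duplicate. NFKB1 mRNA measured by Fluidigm TaqMan qRT-PCR, normalised to ACTB, GAPDH and POLR2A; bidirectional fit versus DMSO.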

Read-out in assay [2]: Protein phosphatase 2A (PPP2R4), PTPA (gene 5524)
The experiment in a line: LTEA_HepaRG_PPP2R4: Life Technologies and Expression Analysis (LTEA) Assay for Protein phosphatase 2A (PPP2R4) using HepaRG (AID 2283522). The procedure, abridged:
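Using HepaRG cultures maintained in 0.5% DMSO, chemicals are tested 48 h at up to 100 uM in duplicate. Induction or suppression of PPP2R4 mRNA, measured by qRT-PCR, is fitted bidirectionally against the vehicle baseline.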

Read-out in assay [3]: Phosphatase and tensin (PTEN), PTEN (gene 5728)
The experiment in a line: LTEA_HepaRG_PTEN: Life Technologies and Expression Analysis (LTEA) Assay for Phosphatase and tensin (PTEN) using HepaRG (AID 2283523). A digest of the protocol: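 Read-out: TaqMan qRT-PCR of PTEN transcript, normalized to three housekeeping genes, fitted in both directions against 0.5% DMSO. Differentiated human HepaRG cultures received chemicals for 48 h, eight-point half-log series topping at 100 uM.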

Read-out in assay [4]: solute carrier (SLC22A1), SLC22A1 (gene 6580)
Description: LTEA_HepaRG_SLC22A1: Life Technologies and Expression Analysis (LTEA) Assay for solute carrier (SLC22A1) using HepaRG (AID 2283524). A digest of the protocol:
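Transcript level of SLC22A1 quantified by qRT-PCR (normalized to three housekeeping genes) after 48 h chemical exposure of HepaRG cells, eight concentrations up to 100 µM, half-log steps, 0.5% DMSO vehicle. Gain or loss relative to DMSO fitted bidirectionally.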

Read-out in assay [5]: Pyruvate Dehydrogenase Kinase 4 (PDK4), PDK4 (gene 5166)
Description: LTEA_HepaRG_PDK4: Life Technologies and Expression Analysis (LTEA) Assay for Pyruvate Dehydrogenase Kinase 4 (PDK4) using HepaRG (AID 2283525). A digest of the protocol:
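Readout is qRT-PCR of PDK4 transcript, normalized to three housekeeping genes, with bidirectional fitting against 0.5% DMSO vehicle. Differentiated HepaRG cells were treated 48 h in serum-free induction medium, duplicate wells, eight-point half-log series topping at 100 uM.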

Read-out in assay [6]: NAD(P)H dehydrogenase [quinone] 1 (NQO1), NQO1 (gene 1728)
Description: LTEA_HepaRG_NQO1: Life Technologies and Expression Analysis (LTEA) Assay for NAD(P)H dehydrogenase [quinone] 1 (NQO1) using HepaRG (AID 2283526). The procedure, abridged:
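In this assay, gene expression is read by qRT-PCR after 48 h exposure of HepaRG cells to eight concentrations (max 100 uM, half-log) in 0.5% DMSO. Each chemical runs in duplicate, and activity is scored relative to vehicle.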

Read-out in assay [7]: Nuclear factor erythroid 2-related factor 2 (Homo sapiens) (UniProt Q16236)
Description: LTEA_HepaRG_NFE2L2: Life Technologies and Expression Analysis (LTEA) Assay for Nuclear factor erythroid 2-related factor 2 (NFE2L2) Transcription Factor using HepaRG (AID 2283527).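 Note: TaqMan qRT-PCR transcript level normalised to ACTB GAPDH and POLR2A housekeeping genes.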 The procedure, abridged:
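NFE2L2 transcript level was read by qRT-PCR (housekeeping ACTB/GAPDH/POLR2A normalisation) after 48 h chemical treatment of HepaRG in serum-free induction medium. Duplicate 8-point half-log curves, top 100 uM, 0.5% DMSO vehicle; up- or down-regulation fitted against vehicle.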

Read-out in assay [8]: succinate dehydrogenase complex iron sulfur subunit B (SDHB), SDHB (gene 6390)
Description: LTEA_HepaRG_SDHB: Life Technologies and Expression Analysis (LTEA) Assay for succinate dehydrogenase complex iron sulfur subunit B (SDHB) using HepaRG (AID 2283528). The procedure, abridged:
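HepaRG cells (~100,000/well, plated 48 h) exposed in duplicate for 48 h in serum-free induction medium to 8-point half-log series from 100 uM in 0.5% DMSO; mRNA by qRT-PCR normalised to ACTB, GAPDH, POLR2A; bidirectional fit versus DMSO.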

Read-out in assay [9]: Signal transducer and activator of transcription 3 (Homo sapiens) (UniProt P40763)
The experiment in a line: LTEA_HepaRG_STAT3: Life Technologies and Expression Analysis (LTEA) Assay for Signal transducer and activator of transcription (STAT3) using HepaRG (AID 2283529). A digest of the protocol: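 STAT3 transcript quantified by qRT-PCR against three housekeeping genes (ACTB, GAPDH, POLR2A), fitted both directions relative to DMSO. HepaRG cultures exposed 48 h to eight half-log concentrations, top 100 uM, 0.5% DMSO, serum-free induction medium.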

Read-out in assay [10]: solute carrier (SLCO1B1), SLCO1B1 (gene 10599)
The experiment in a line: LTEA_HepaRG_SLCO1B1: Life Technologies and Expression Analysis (LTEA) Assay for solute carrier (SLCO1B1) using HepaRG (AID 2283530). The procedure, abridged:
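SLCO1B1 transcript levels were quantified by TaqMan qRT-PCR using three housekeeping genes for normalization. This followed 48 h chemical exposure (100 uM top, half-log, 8 points, 0.5% DMSO) of HepaRG liver cells, with gain or loss fitted relative to DMSO.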

Read-out in assay [11]: sulfotransferase 2A1 (SULT2A1), SULT2A1 (gene 6822)
Description: LTEA_HepaRG_SULT2A1: Life Technologies and Expression Analysis (LTEA) Assay for sulfotransferase 2A1 (SULT2A1) using HepaRG (AID 2283531). A digest of the protocol: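 Expression change of SULT2A1, by qRT-PCR with three housekeeping-gene normalization, was scored bidirectionally versus DMSO. Cells: differentiated HepaRG, dosed in duplicate for 48 h across 8 points, highest 100 µM, half-log dilution, 0.5% DMSO.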

Read-out in assay [12]: Transforming Growth Factor (TGFA), TGFA (gene 7039)
The experiment in a line: LTEA_HepaRG_TGFA: Life Technologies and Expression Analysis (LTEA) Assay for Transforming Growth Factor (TGFA) using HepaRG (AID 2283532). A digest of the protocol: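 TGFA transcript quantified by qRT-PCR (Fluidigm arrays) against three housekeeping genes, after 48 hours chemical treatment of HepaRG cells. Top concentration 100 uM with half-log dilutions, 8 points, duplicates, 0.5% DMSO.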

Read-out in assay [13]: Transforming Growth Factor (TGFB1), TGFB1 (gene 7040)
Description: LTEA_HepaRG_TGFB1: Life Technologies and Expression Analysis (LTEA) Assay for Transforming Growth Factor (TGFB1) Transporter using HepaRG (AID 2283533). A digest of the protocol: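 TGFB1 transcript measured by qRT-PCR with normalisation to three housekeeping genes (ACTB, GAPDH, POLR2A); human HepaRG line treated in duplicate for 48 hr with an 8-point series topping at 100 uM, 0.5% DMSO vehicle, bidirectionally fitted.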

Read-out in a further assay: TIMP1, TIMP1 (gene 7076)
The experiment in a line: LTEA_HepaRG_TIMP1: Life Technologies and Expression Analysis (LTEA) Assay for TIMP1 using HepaRG (AID 2283534). A digest of the protocol: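 Bidirectional change in TIMP1 transcript versus 0.5% DMSO, measured by TaqMan qRT-PCR with three housekeeping genes for normalization. HepaRG human liver cells dosed 48 h in duplicate, top concentration 100 uM with half-log dilutions.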

Read-out in assay [14]: Tumor necrosis factor receptor 1 (TNFRSF1A), TNFRSF1A (gene 7132)
Description: LTEA_HepaRG_TNFRSF1A: Life Technologies and Expression Analysis (LTEA) Assay for Tumor necrosis factor receptor 1 (TNFRSF1A) using HepaRG (AID 2283535). A digest of the protocol: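 mRNA measured by qRT-PCR (TaqMan, Fluidigm arrays) against ACTB/GAPDH/POLR2A housekeepers after 48 h chemical exposure of HepaRG cells. Top concentration 100 uM, half-log 8-point series, duplicates; vehicle 0.5% DMSO, both fit directions.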

Read-out in assay [15]: Thyroid Hormone Responsive (THRSP), THRSP (gene 7069)
Description: LTEA_HepaRG_THRSP: Life Technologies and Expression Analysis (LTEA) Assay for Thyroid Hormone Responsive (THRSP) using HepaRG (AID 2283536). A digest of the protocol:
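THRSP transcript quantified by Fluidigm qRT-PCR against three housekeeping genes after 48 h chemical exposure of HepaRG cells in serum-free induction medium; eight-point half-log series, top 100 uM, 0.5% DMSO vehicle, duplicate wells.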

Read-out in assay [16]: UDP glucuronosyltransferase (UGT1A1), UGT1A1 (gene 54658)
Description: LTEA_HepaRG_UGT1A1: Life Technologies and Expression Analysis (LTEA) Assay for UDP glucuronosyltransferase (UGT1A1) using HepaRG (AID 2283538). A digest of the protocol:
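mRNA induction or loss of UGT1A1, by TaqMan qRT-PCR, in duplicate HepaRG wells after 48 h exposure to half-log dilutions topping at 100 uM; DMSO (0.5%) served as baseline.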

Read-out in assay [17]: UDP glucuronosyltransferase (UGT1A6), UGT1A6 (gene 54578)
Description: LTEA_HepaRG_UGT1A6: Life Technologies and Expression Analysis (LTEA) Assay for UDP glucuronosyltransferase (UGT1A6) using HepaRG (AID 2283539). The procedure, abridged:
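Expression was quantified by TaqMan qRT-PCR on Fluidigm arrays with ACTB/GAPDH/POLR2A normalization and bidirectional fitting against 0.5% DMSO. HepaRG cells (~100,000/well) were treated in duplicate for 48 h at eight half-log concentrations up to 100 uM in serum-free induction medium.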

Read-out in assay [18]: X-box binding protein 1 (XBP1), XBP1 (gene 7494)
The experiment in a line: LTEA_HepaRG_XBP1: Life Technologies and Expression Analysis (LTEA) Assay for X-box binding protein 1 (XBP1) using HepaRG (AID 2283540). A digest of the protocol:
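XBP1 transcript by qRT-PCR (housekeeping-normalized: ACTB, GAPDH, POLR2A) after 48 h chemical treatment of HepaRG cells, 8-point half-log series topping at 100 uM, vehicle 0.5% DMSO. Gain and loss of signal fitted relative to DMSO.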

Read-out in assay [19]: Cellular tumor antigen p53 (Homo sapiens) (UniProt P04637)
The experiment in a line: LTEA_HepaRG_TP53: Life Technologies and Expression Analysis (LTEA) Assay for Tumor Protein P53 (TP53) using HepaRG (AID 2283537). A digest of the protocol:
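Differentiated HepaRG cells in serum-free induction medium exposed 48 h in duplicate to 8 half-log concentrations, top 100 uM, 0.5% DMSO. TP53 mRNA by TaqMan qRT-PCR (Fluidigm), normalized to ACTB, GAPDH, POLR2A; fitted bidirectionally versus DMSO.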

Activity calls are given as the source filed them. Rule for the calls: active = hit-call score of the fitted dose curve at least 0.9, where 1 is the maximum; inactive = score below 0.9.

Signal transducer and activator of transcription 3 (Homo sapiens), sequence (P40763 whole entry, looked up): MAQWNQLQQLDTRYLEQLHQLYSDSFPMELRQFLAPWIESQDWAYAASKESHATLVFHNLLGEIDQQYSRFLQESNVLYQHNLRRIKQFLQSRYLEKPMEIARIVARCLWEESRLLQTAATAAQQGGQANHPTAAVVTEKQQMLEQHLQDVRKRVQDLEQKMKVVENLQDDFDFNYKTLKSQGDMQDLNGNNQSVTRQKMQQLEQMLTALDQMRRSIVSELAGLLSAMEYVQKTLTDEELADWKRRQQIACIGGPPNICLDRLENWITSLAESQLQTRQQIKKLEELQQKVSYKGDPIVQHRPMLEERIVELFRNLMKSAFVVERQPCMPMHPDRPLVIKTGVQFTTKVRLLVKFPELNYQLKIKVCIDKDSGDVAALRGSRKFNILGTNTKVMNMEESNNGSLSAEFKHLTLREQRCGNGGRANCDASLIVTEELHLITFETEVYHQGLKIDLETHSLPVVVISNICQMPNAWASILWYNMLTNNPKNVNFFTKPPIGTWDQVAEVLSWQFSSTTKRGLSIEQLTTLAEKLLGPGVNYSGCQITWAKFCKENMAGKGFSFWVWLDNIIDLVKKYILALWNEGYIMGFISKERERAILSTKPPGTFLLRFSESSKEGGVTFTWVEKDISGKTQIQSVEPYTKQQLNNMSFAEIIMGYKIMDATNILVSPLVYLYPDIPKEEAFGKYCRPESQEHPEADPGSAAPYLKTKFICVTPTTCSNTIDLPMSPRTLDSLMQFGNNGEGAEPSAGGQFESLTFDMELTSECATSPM
Nuclear factor NF-kappa-B p105 subunit (Homo sapiens), sequence (P19838 whole entry, looked up): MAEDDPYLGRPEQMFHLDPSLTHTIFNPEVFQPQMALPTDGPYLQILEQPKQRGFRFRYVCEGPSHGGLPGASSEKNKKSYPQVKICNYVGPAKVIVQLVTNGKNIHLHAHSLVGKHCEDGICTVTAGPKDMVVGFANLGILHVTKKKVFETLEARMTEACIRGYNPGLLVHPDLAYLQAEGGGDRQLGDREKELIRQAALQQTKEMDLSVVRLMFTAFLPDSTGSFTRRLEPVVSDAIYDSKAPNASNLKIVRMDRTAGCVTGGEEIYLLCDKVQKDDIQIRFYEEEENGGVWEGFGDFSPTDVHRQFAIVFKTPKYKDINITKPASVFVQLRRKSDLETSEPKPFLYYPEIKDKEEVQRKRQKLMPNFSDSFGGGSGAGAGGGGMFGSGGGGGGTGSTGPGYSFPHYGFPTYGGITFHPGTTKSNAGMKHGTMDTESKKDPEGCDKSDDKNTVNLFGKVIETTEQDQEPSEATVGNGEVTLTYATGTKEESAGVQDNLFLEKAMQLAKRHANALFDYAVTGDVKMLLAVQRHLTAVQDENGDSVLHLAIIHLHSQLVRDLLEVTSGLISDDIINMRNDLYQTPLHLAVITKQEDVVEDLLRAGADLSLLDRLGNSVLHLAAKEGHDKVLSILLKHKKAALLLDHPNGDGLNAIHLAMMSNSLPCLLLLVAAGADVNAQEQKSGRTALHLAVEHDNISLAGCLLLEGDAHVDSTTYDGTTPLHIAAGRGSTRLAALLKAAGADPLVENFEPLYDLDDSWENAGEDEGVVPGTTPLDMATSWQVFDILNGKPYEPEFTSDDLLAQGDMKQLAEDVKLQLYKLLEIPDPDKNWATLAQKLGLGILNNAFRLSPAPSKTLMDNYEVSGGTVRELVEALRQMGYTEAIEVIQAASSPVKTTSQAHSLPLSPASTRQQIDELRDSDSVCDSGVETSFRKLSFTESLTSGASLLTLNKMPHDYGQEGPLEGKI
Nuclear factor erythroid 2-related factor 2 (Homo sapiens), sequence (Q16236 whole entry, looked up): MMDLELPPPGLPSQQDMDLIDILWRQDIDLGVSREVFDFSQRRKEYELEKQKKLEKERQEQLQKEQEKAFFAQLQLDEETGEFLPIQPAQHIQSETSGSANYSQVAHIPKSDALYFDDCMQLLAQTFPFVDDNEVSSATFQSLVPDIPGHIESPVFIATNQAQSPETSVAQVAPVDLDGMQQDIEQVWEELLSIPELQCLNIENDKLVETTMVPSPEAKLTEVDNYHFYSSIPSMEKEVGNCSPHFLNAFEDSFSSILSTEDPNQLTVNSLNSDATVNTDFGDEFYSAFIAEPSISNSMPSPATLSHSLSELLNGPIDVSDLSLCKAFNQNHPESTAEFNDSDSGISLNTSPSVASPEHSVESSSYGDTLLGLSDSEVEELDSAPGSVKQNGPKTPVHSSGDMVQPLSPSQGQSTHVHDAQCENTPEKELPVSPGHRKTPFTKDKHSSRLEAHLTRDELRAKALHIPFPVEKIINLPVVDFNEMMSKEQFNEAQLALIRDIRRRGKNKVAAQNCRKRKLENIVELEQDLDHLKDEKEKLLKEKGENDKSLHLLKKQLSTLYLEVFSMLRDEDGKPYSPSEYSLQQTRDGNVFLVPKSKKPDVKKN
Cellular tumor antigen p53 (Homo sapiens), sequence (P04637 whole entry, looked up): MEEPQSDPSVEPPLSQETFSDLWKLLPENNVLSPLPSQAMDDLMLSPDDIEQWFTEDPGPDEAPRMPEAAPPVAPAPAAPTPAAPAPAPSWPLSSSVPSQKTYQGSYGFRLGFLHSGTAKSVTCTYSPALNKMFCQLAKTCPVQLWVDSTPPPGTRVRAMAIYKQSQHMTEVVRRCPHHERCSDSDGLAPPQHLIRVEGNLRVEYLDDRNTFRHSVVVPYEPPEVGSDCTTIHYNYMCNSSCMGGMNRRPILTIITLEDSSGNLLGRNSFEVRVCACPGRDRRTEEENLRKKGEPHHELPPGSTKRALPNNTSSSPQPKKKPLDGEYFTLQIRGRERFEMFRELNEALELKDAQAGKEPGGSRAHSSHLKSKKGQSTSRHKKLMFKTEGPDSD

For orientation: AC50 means the concentration giving half of the maximal activity seen. As to `Cc1nccn1-c1ccc(Sc2cccc(C3(C(N)=O)CCOCC3)c2)cc1`, the AC50 was 3.18 µM (active) in assay [1]; 27.7 µM (active) in assay [2]; 28 µM (active) in assay [3]; 11.2 µM (active) in assay [4]; 18.6 µM (active) in assay [6]; 27.4 µM (active) in [8]. The AC50 in assay [9] is 1.93 µM (active); in assay [10], 13.6 µM (active); in assay [11], 15 µM (active); in assay [12] it was 9.24 µM (active); in assay [13], 24.8 µM (active); in [14], 7.54 µM (active). Further, the AC50 in assay [15] was 10.8 µM (active); in assay [16], 23 µM (active); in [17] it was 19.1 µM (active); in assay [18], 7.33 µM (active). Further, the outcome in assay [5] is “inactive”; in assay [7], “inactive”; in the assay with TIMP1, TIMP1 (gene 7076), “inactive”.

As to `CC[C@H](C)C(=O)O[C@H]1C[C@H](O)C=C2C=C[C@H](C)[C@H](CC[C@@H](O)C[C@@H](O)CC(=O)O)[C@H]21`, the outcome in assay [1], in assay [2], in [3], in [4], in assay [5] and in assay [6] was inactive. Further, the compound was called inactive in assay [7], in assay [8], in assay [9], in assay [10], in [11] and in assay [12]. Besides, the outcome in assay [13] was “inactive”; with TIMP1, TIMP1 (gene 7076), “inactive”; in [14] it was “inactive”; in assay [16] it was “inactive”; in [17] it was “inactive”; in assay [18], “inactive”.

For `OCCOCCOCCO`, the call in assay [1], in [2], in [3], in assay [4], in assay [5] and in [6] was inactive. In addition, the compound was classed as inactive in [7], in assay [8], in [9], in [10], in [11] and in assay [12]. In addition, the outcome in [13] is “inactive”; with TIMP1, TIMP1 (gene 7076), “inactive”; in [14] it was “inactive”; in assay [15] it was “inactive”; in assay [19], “inactive”; in assay [16], “inactive”. The compound was called inactive in assay [17] and in assay [18].
